# Experimental data from PMC12431657, “Discovery and mechanistic insights of dibenzoylmethane as a broad spectrum inhibitor of coronavirus” (PLOS Pathogens, 2025).
# Counter-ions that a name gives are not always drawn. Like-named read-outs stand apart in the source and are kept apart here. The campaign covered roughly 3,300 compounds. About 95 (3%) showed an effect of 50% or more. What follows is part of a selection rich in strong results, with near analogues and random picks from the rest.
# Tested on: HCoV-229E
# Parameters: species or system Huh-7; HTS, protection from HCoV-229E induced cell death, luminescent cell viability (CellCounting-Lite 2.0), inhibition rate
# Conditions: 24 h post infection, 1 h compound pre-incubation, 10 µM, inhibitor
SMILES,229E Inhibition rate,"229E Inhibition rate (229E Inhibition rate, 24 h)"
COc1cc2oc(=O)ccc2cc1CC=C(C)C [Suberosin],15.6%,
COC(=O)CC[C@@H](C)[C@H]1CC[C@H]2[C@@H]3[C@H](O)C[C@@H]4C[C@H](O)CC[C@]4(C)[C@H]3C[C@H](O)[C@]12C [Methyl cholate],54.9%,
COc1c(/C=C/C(=O)c2ccc(O)cc2)ccc(O)c1CC=C(C)C [Licochalcone C],5%,
CC(=O)NCC(=O)O [N-Acetylglycine],10.2%,
COc1c(CC=C(C)C)c(O)cc2oc(=O)c(-c3ccc(O)cc3O)cc12 [Glycycoumarin],5.6%,
COc1c(CC=C(C)C)c(O)cc2oc(=O)c3c4ccc(O)cc4oc3c12 [Neoglycyrol],90.8%,
CC(C)=CCc1cc2c(cc1O)oc(=O)c1c3ccc(O)cc3oc21 [Psoralidin],43.7%,
C[n+]1cccc(C(=O)[O-])c1 [Trigonelline (chloride)],,13.3%
C[C@@H]1C(=O)O[C@H]2[C@H](O)[C@@]34[C@H]5C[C@@H](C(C)(C)C)[C@]36[C@@H](OC(=O)[C@@H]6O)O[C@@]4(C(=O)O5)[C@@]12O [Ginkgolide B],25.6%,
C[C@@H]1C(=O)O[C@H]2C[C@@]34[C@H]5C[C@@H](C(C)(C)C)[C@]36[C@@H](OC(=O)[C@@H]6O)O[C@@]4(C(=O)O5)[C@]21O [Ginkgolide A],11.6%,
CC1=C2[C@@H](OC1=O)[C@H](O)[C@]13[C@H]4C[C@@H](C(C)(C)C)[C@]15[C@@H](OC(=O)[C@@H]5O)O[C@@]23C(=O)O4 [Ginkgolide K],62%,
OC[C@H]1O[C@@](CO)(OC[C@@]2(OC[C@@]3(OC[C@@]4(OC[C@@]5(OC[C@@]6(OC[C@@]7(OC[C@@]8(O[C@H]9O[C@H](CO)[C@@H](O)[C@H](O)[C@H]9O)O[C@H](CO)[C@@H](O)[C@@H]8O)O[C@H](CO)[C@@H](O)[C@@H]7O)O[C@H](CO)[C@@H](O)[C@@H]6O)O[C@H](CO)[C@@H](O)[C@@H]5O)O[C@H](CO)[C@@H](O)[C@@H]4O)O[C@H](CO)[C@@H](O)[C@@H]3O)O[C@H](CO)[C@@H](O)[C@@H]2O)[C@@H](O)[C@@H]1O [Fructo-oligosaccharide DP9/GF8],41%,
CCc1ccc(O)cc1O [4-Ethylresorcinol],19.1%,
CC(C)=CCC1=CC(=O)c2ccccc2C1=O [Deoxylapachol],8.4%,
CC(C)=CCC/C(C)=C/CC/C(C)=C/CC/C(C)=C/CC1=C(C)C(=O)c2ccccc2C1=O [Menaquinone-4],4.1%,
CC(C)=CCC1=C(O)C(=O)c2ccccc2C1=O [Lapachol],54.4%,

SMILES,229E Inhibition rate,"229E Inhibition rate (229E Inhibition rate, 24 h)"
C[C@@H]1O[C@@H](O[C@H]2[C@H](O[C@H]3CC[C@@]4(C)[C@@H](CC[C@]5(C)[C@@H]4CC=C4[C@@H]6CC(C)(C)CC[C@]6(C(=O)O)CC[C@]45C)[C@]3(C)CO)OC[C@H](O)[C@@H]2O)[C@H](O)[C@H](O[C@@H]2O[C@H](CO)[C@@H](O[C@@H]3O[C@H](CO)[C@@H](O)[C@H](O)[C@H]3O)[C@H](O)[C@H]2O)[C@H]1O [Macranthoside B],9.3%,
NCCc1cc(O)c(O)c(O)c1 [5-Hydroxydopamine hydrochloride],11.7%,
O=P(O)(O)OC(CO)CO [β-Glycerophosphate (disodium salt hydrate)],11.7%,
COc1cc(OC)c(CCC(=O)c2ccc(O)cc2)c(OC)c1 [Loureirin B],16%,
"Oc1cc2cc[nH]c2cc1O [5,6-Dihydroxyindole]",1.6%,
CC(=O)O[C@@H]1C[C@H](O)[C@@]23CO[C@@H](O)[C@]1(C)[C@@H]2C[C@@H](O)[C@]1(C)[C@@H]3C(=O)[C@H](OC(C)=O)[C@@]2(C)[C@H](c3ccoc3)C[C@H]3O[C@]321 [Toosendanin],23.4%,
C[C@H](CO[C@@H]1O[C@H](CO)[C@@H](O)[C@H](O)[C@H]1O)[C@H]1CC[C@@]2(CC[C@]3(C)[C@H](CC[C@@H]4[C@@]5(C)CC[C@H](O[C@@H]6O[C@H](CO)[C@@H](O)[C@H](O)[C@H]6O[C@@H]6O[C@H](CO)[C@@H](O)[C@H](O)[C@H]6O)[C@@](C)(CO)[C@@H]5CC[C@]43C)[C@H]2O)CO1 [Hosenkoside B],10.3%,
C[C@@H](CO[C@@H]1O[C@H](CO)[C@@H](O)[C@H](O)[C@H]1O)[C@@H]1CC[C@@]2(CC[C@]3(C)[C@H](CC[C@@H]4[C@@]5(C)CC[C@H](O[C@@H]6O[C@H](CO)[C@@H](O)[C@H](O)[C@H]6O[C@@H]6OC[C@@H](O)[C@H](O)[C@H]6O)[C@@](C)(CO[C@@H]6O[C@H](CO)[C@@H](O)[C@H](O)[C@H]6O)[C@@H]5CC[C@]43C)[C@H]2O)CO1 [Hosenkoside M],10.1%,
C[C@@H](CO[C@@H]1O[C@H](CO)[C@@H](O)[C@H](O)[C@H]1O)[C@@H]1CC[C@@]2(CC[C@]3(C)[C@H](CC[C@@H]4[C@@]5(C)CC[C@H](O[C@@H]6O[C@H](CO)[C@@H](O)[C@H](O)[C@H]6O[C@@H]6O[C@H](CO)[C@@H](O)[C@H](O)[C@H]6O)[C@@](C)(CO[C@@H]6O[C@H](CO)[C@@H](O)[C@H](O)[C@H]6O)[C@@H]5CC[C@]43C)[C@H]2O)CO1 [Hosenkoside K],58.2%,
O=C(O)Cc1ccc(O)cc1 [4-Hydroxyphenylacetic acid],52.1%,
"O=C(O)Cc1ccc(O)c(O)c1 [3,4-Dihydroxybenzeneacetic acid]",39.5%,
O=C(O)C(=O)Cc1ccc(O)cc1 [4-Hydroxyphenylpyruvic acid],21.1%,
CN(C)CC(=O)O [N-Methylsarcosine],11.2%,
COc1cc(/C=C/C(=O)OC(C)C)ccc1O [Isopropyl ferulate],36.5%,
C[C@@H]1O[C@@H](Oc2cc(O)c3c(c2)O[C@H](c2ccc(O)c(O)c2)[C@@H](O)C3=O)[C@H](O)[C@H](O)[C@H]1O [Taxifolin 7-O-rhamnoside],9.6%,
C[C@H](CC[C@@H](O)C(C)(C)O)[C@H]1CC[C@@]2(C)[C@@H]3CC=C4[C@@H](CC[C@H](O)C4(C)C)[C@]3(C)C(=O)C[C@]12C [Bryodulcosigenin],12.5%,
COc1cc2ccc(=O)oc2c(O[C@@H]2O[C@H](CO)[C@@H](O)[C@H](O)[C@H]2O)c1O [Fraxin],10.9%,
